Assay results from PubChem BioAssay (NCATS).
Results filed as inconclusive are left out. Calls of active or inactive are those of the source. Unless noted, calls come from the whole dose curve.

How the values were obtained:
[1] = qHTS for Inhibitors of the Functional Ribonucleoprotein Complex (vRNP) of Lassa (LASV) Arenavirus: LASV Primary Screen - GLuc reporter signal (AID 1347082; calls by dose curve; tested in HEK293 reporter line; note: nearly all actives have a fitted effect of over 60% in size)
[2] = qHTS for Inhibitors of the Functional Ribonucleoprotein Complex (vRNP) of Lassa (LASV) Arenavirus: Viability assay - alamar blue signal for LASV Primary Screen (AID 1347083; calls by dose curve; tested in HEK293 reporter line; note: nearly all actives have a fitted effect of over 80% in size)
[3] = qHTS for Inhibitors of the Functional Ribonucleoprotein Complex (vRNP) of Lymphocytic Choriomeningitis Arenaviruses (LCMV): Viability assay - alamar blue signal for LCMV Primary Screen (AID 1347085; calls by dose curve; tested in HEK293 reporter line; note: nearly all actives have a fitted effect of over 80% in size)
[4] = biological target: Nucleoprotein (Lymphocytic choriomeningitis virus (strain Armstrong)) (UniProt P09992); assay: qHTS for Inhibitors of the Functional Ribonucleoprotein Complex (vRNP) of Lymphocytic Choriomeningitis Arenaviruses (LCMV): LCMV Primary Screen - GLuc reporter signal (AID 1347086); note: nearly all actives have a fitted effect of over 70% in size
Sequence of Nucleoprotein (Lymphocytic choriomeningitis virus (strain Armstrong)) (P09992 whole entry, looked up): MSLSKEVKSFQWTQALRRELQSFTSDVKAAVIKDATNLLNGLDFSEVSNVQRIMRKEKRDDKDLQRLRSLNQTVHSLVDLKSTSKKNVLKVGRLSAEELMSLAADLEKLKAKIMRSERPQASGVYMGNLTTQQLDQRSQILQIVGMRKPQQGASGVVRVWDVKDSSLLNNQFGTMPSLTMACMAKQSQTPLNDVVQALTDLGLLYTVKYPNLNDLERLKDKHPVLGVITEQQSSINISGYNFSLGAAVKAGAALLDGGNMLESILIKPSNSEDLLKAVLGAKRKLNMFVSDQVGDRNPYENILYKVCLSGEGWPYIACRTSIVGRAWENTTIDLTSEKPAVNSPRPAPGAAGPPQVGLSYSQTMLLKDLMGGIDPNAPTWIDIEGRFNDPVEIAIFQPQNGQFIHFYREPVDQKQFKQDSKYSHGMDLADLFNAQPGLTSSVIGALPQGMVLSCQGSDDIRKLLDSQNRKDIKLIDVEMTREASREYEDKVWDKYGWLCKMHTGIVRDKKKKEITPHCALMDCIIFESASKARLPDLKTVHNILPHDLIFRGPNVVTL
% is set by controls: 0 for no effect and ±100 for the full control effect.
Note: series mostly up to about 57 µM.

CN1CCN(CCCN2c3ccccc3Sc3ccc(S(=O)(=O)N(C)C)cc32)CC1
inactive: Potency [1] | Potency [2] | Potency [3] | Potency [4]

CCOC(=O)N1CCC(Nc2ccc(Cl)cc2N)CC1
inactive: Potency [1] | Potency [2] | Potency [3] | Potency [4]

O=C(Nc1ccccc1)OCC(CN1CCCCC1)OC(=O)Nc1ccccc1 (stereo not given)
inactive: Potency [1] | Potency [2] | Potency [3] | Potency [4]

COCC(=O)O[C@]1(CCN(C)CCCc2nc3ccccc3[nH]2)CCc2cc(F)ccc2[C@@H]1C(C)C
inactive: Potency [1] | Potency [2] | Potency [3] | Potency [4]

CCCCc1cc2ccccc2c(OCCN(C)C)n1
inactive: Potency [1] | Potency [2] | Potency [3] | Potency [4]

O=C(O)Cn1c(C(=O)Nc2nc(-c3ccccc3Cl)cs2)cc2ccccc21
inactive: Potency [1] | Potency [2] | Potency [3] | Potency [4]

O=C(Nc1ccc(C(=O)O)c(O)c1)c1ccccc1
inactive: Potency [1] | Potency [2] | Potency [3] | Potency [4]

Cc1c(C)n(Cc2ccccc2)c2ccc(C(=O)OCCN(C)C)cc12
inactive: Potency [1] | Potency [2] | Potency [3] | Potency [4]

OC[C@]1(O)OC[C@@H](O)[C@H](O)[C@@H]1O
inactive: Potency [1] | Potency [2] | Potency [3] | Potency [4]

O=C(NN1CCCC1)NS(=O)(=O)c1ccc(Cl)cc1
inactive: Potency [1] | Potency [2] | Potency [3] | Potency [4]

CCCC(C(=O)OCCN(CC)CC)(c1ccccc1)c1ccccc1
inactive: Potency [1] | Potency [2] | Potency [3] | Potency [4]

CC(=O)Nc1ccc(S(=O)(=O)Nc2ccc([N+](=O)[O-])cc2)cc1
inactive: Potency [1] | Potency [2] | Potency [3] | Potency [4]

O=S(=O)(c1cccc2cnccc12)N1CCCNCC1
inactive: Potency [1] | Potency [2] | Potency [3] | Potency [4]

CCN1CCN(c2cc(-c3ccc(F)cc3)c3c(n2)CCCCCC3)CC1
inactive: Potency [1] | Potency [2] | Potency [3] | Potency [4]

CN(Cc1ccc(C(C)(C)C)cc1)Cc1cccc2ccccc12
inactive: Potency [1] | Potency [2] | Potency [3] | Potency [4]

CC(C)Cn1cnc2c1c(=O)n(C)c(=O)n2C
inactive: Potency [1] | Potency [2] | Potency [3] | Potency [4]

CN(C)C(=O)Oc1cccc([N+](C)(C)C)c1
inactive: Potency [1] | Potency [2] | Potency [3] | Potency [4]

CC(C)C[C@@H](N)C(=O)O
inactive: Potency [1] | Potency [2] | Potency [3] | Potency [4]

C=C1C(=C/C=C2\CCC[C@]3(C)[C@@H]([C@H](C)/C=C/[C@@H](O)C4CC4)CC[C@@H]23)C[C@@H](O)C[C@@H]1O
inactive: Potency [1] | Potency [2] | Potency [3] | Potency [4]

CCC(C)(C)c1ccc(CC(C)CN2C[C@@H](C)O[C@@H](C)C2)cc1 (stereo not given in full)
inactive: Potency [1] | Potency [2] | Potency [3] | Potency [4]

CCCCN(CCCC)C(C(N)=O)c1ccc(OC)cc1 (stereo not given)
inactive: Potency [1] | Potency [2] | Potency [3] | Potency [4]

N[C@@H](Cc1c[nH]c2ccc(O)cc12)C(=O)O
inactive: Potency [1] | Potency [2] | Potency [3] | Potency [4]

Cc1cc(=O)oc2cc(O)ccc12
inactive: Potency [1] | Potency [2] | Potency [3] | Potency [4]

Nc1c2c(nc3c1CCC3)CCCC2
inactive: Potency [1] | Potency [2] | Potency [3] | Potency [4]

O=C1c2cccc(O)c2C(=O)c2c(O)cccc21
inactive: Potency [1] | Potency [2] | Potency [3] | Potency [4]

O=C1NCN(c2ccccc2)C12CCN(CCCC(c1ccc(F)cc1)c1ccc(F)cc1)CC2
inactive: Potency [1] | Potency [2] | Potency [3] | Potency [4]

C/C=C/c1ccc(OC)cc1
inactive: Potency [1] | Potency [2] | Potency [3] | Potency [4]

CCCC(=O)O[C@]1(C(=O)CCl)[C@@H](C)C[C@H]2[C@@H]3CCC4=CC(=O)C=C[C@]4(C)[C@@]3(F)C(=O)C[C@@]21C
inactive: Potency [1] | Potency [2] | Potency [3] | Potency [4]

CC(N)C(=O)OC(C)(C)Cc1ccc(Cl)cc1 (stereo not given)
inactive: Potency [1] | Potency [2] | Potency [3] | Potency [4]

O=C(CCN1CCN2CCCC2C1)N1c2ccccc2Sc2ccc(Cl)cc21 (stereo not given)
inactive: Potency [1] | Potency [2] | Potency [3] | Potency [4]

CN1CCCN=C1/C=C/c1cccs1
inactive: Potency [1] | Potency [2] | Potency [3] | Potency [4]

C[C@]12CCC(=O)C=C1CC[C@@H]1[C@@H]2C(=O)C[C@@]2(C)[C@H]1CC[C@]2(O)C(=O)CO
inactive: Potency [1] | Potency [2] | Potency [3] | Potency [4]

COC(=O)C1=C(C)NC(C)=C(C(=O)OC)C1c1ccccc1[N+](=O)[O-]
inactive: Potency [1] | Potency [2] | Potency [3] | Potency [4]

CCOc1ccccc1O[C@H](c1ccccc1)[C@H]1CNCCO1
inactive: Potency [1] | Potency [2] | Potency [3] | Potency [4]

Cc1cc(NC(=O)C2=C(O)c3ccccc3S(=O)(=O)N2C)no1
inactive: Potency [1] | Potency [2] | Potency [3] | Potency [4]

CC1(C)[C@@H](OC(=O)CCC(=O)O)CC[C@]2(C)[C@H]3C(=O)C=C4[C@@H]5C[C@@](C)(C(=O)O)CC[C@]5(C)CC[C@@]4(C)[C@]3(C)CC[C@@H]12
inactive: Potency [1] | Potency [2] | Potency [3] | Potency [4]

CCN1CCCC(OC(=O)C(c2ccccc2)c2ccccc2)C1 (stereo not given)
inactive: Potency [1] | Potency [2] | Potency [3] | Potency [4]

O=C(CCN1CCN(CCO)CC1)N1c2ccccc2Sc2ccc(C(F)(F)F)cc21
inactive: Potency [1] | Potency [2] | Potency [3] | Potency [4]

OCc1ccccc1O
inactive: Potency [1] | Potency [2] | Potency [3] | Potency [4]

Fc1ccc(C(c2ccc(F)cc2)N2CCNCC2)cc1
inactive: Potency [1] | Potency [2] | Potency [3] | Potency [4]

CCNC(=O)NCc1cccc(Cl)c1
inactive: Potency [1] | Potency [2] | Potency [3] | Potency [4]

CCCCOc1ccc(OCCCN2CCOCC2)cc1
inactive: Potency [1] | Potency [2] | Potency [3] | Potency [4]

CN(C)CCn1nnnc1SCC1=C(C(=O)O)N2C(=O)[C@@H](NC(=O)Cc3csc(N)n3)[C@H]2SC1
inactive: Potency [1] | Potency [2] | Potency [3] | Potency [4]

c1cc(CN2CCCCC2)cc(OCCCNc2nc3ccccc3s2)c1
inactive: Potency [1] | Potency [2] | Potency [3] | Potency [4]

CN1CCN(c2cc3c(cc2F)c(=O)c(C(=O)O)cn3-c2ccc(F)cc2)CC1
inactive: Potency [1] | Potency [2] | Potency [3] | Potency [4]

Cc1c(N)c(=O)n(-c2ccccc2)n1C
inactive: Potency [1] | Potency [2] | Potency [3] | Potency [4]

CC(O)COc1ccccc1 (stereo not given)
inactive: Potency [1] | Potency [2] | Potency [3] | Potency [4]

Nc1ccn([C@H]2CC[C@@H](CO)O2)c(=O)n1
inactive: Potency [1] | Potency [2] | Potency [3] | Potency [4]

CC(=O)Oc1ccc(C2(c3ccc(OC(C)=O)cc3)C(=O)Nc3ccccc32)cc1
inactive: Potency [1] | Potency [2] | Potency [3] | Potency [4]

C/C(=C(\CCOP(=O)(O)O)SC(=O)c1ccccc1)N(C=O)Cc1cnc(C)nc1N
inactive: activity change, negative = inhibition [1] 1.78% [at 5.82 µM] | activity change, negative = reduced viability [2] 7.22% [at 5.82 µM] | activity change, negative = lower viability [3] -0.415% [at 5.82 µM] | activity change, negative = inhibition [4] -1.19% [at 5.82 µM]

Cc1ccc(/C=N/n2c(-c3ccccc3)csc2=S)cc1
inactive: Potency [1] | Potency [2] | Potency [3] | Potency [4]

CCc1cccc2c3c([nH]c12)C(CC)(CC(=O)O)OCC3 (stereo not given)
inactive: Potency [1] | Potency [2] | Potency [3] | Potency [4]

c1ccc2c(c1)CCc1ccccc1N2
inactive: Potency [1] | Potency [2] | Potency [3] | Potency [4]

CN(C)C(=O)CNC(=O)Cc1ccccc1
inactive: Potency [1] | Potency [2] | Potency [3] | Potency [4]

NNc1nnc(NN)c2ccccc12
inactive: Potency [1] | Potency [2] | Potency [3] | Potency [4]

Cc1cccc(N(C)C(=S)Oc2ccc3c(c2)C2CCC3C2)c1 (stereo not given)
inactive: Potency [1] | Potency [2] | Potency [3] | Potency [4]

COc1nc(C)nc(Cl)c1NC1=NCCN1
inactive: Potency [1] | Potency [2] | Potency [3] | Potency [4]

C[C@]12CC[C@@H]3c4ccc(O)cc4CC[C@H]3[C@@H]1CC[C@@H]2OC(=O)CCC1CCCC1
inactive: Potency [1] | Potency [2] | Potency [3] | Potency [4]

O=C(O)C1CCC1
inactive: Potency [1] | Potency [2] | Potency [3] | Potency [4]

CC(=O)N1CCN(c2ccc(O)cc2)CC1
inactive: Potency [1] | Potency [2] | Potency [3] | Potency [4]
